Assay outcomes as filed in PubChem.
Sampled rows, rich in hits. Any-hit rate of the full collection: about 5.8%.
KB-3-1 cytotox: qHTS assay for MDR1-selective chemotherapeutics: Primary screen using the parental adenocarcinoma cell KB-3-1 | KB-3-1 viability, CellTiter-Glo ATP luminescence, 72 h | Potency, µM (doses to about 46.1 µM), actives largely listed as cytotoxic | 400,000 compounds, 1.4% hits | AID 1347075, 2019; also: nearly all actives have a fitted effect of over 60% in size
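Luminescent ATP read-out (CellTiter-Glo) measures survival of drug-naive KB-3-1 cells after 72 h compound exposure at 37 °C. Titration series was screened from lowest to highest concentration, with DMSO vehicle plates as background controls.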
SW480 rereplic: A quantitative high throughput screen for small molecules that induce DNA re-replication in SW480 colon adenocarcinoma cells | Potency, µM (highest dose often 46.1 µM), actives largely listed as activators | SW480 DNA re-replication, Hoechst DNA content imaging, 48 h | 340,000 compounds, 1.8% hits | AID 624297, 2012; also: nearly all actives have a fitted effect of over 55% in size
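Hoechst fluorescence of nuclei (405 nm excitation, 500-530 nm emission) measured by plate-scanning imager after 48 hr compound exposure at 37 C; re-replication scored as increased number of nuclei with elevated intensity.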
KB-V1 cytotox: qHTS assay for MDR1-selective chemotherapeutics: Primary screen using the drug-selected MDR subline cells KB-V1 | Potency, µM (highest dose often 46.1 µM), hits mostly cytotoxic | AID 1347076, 2019 | KB-V1 MDR cells viability, CellTiter-Glo, 72 h | 400,000 compounds, 3.4% hits; also: nearly all actives have a fitted effect of over 60% in size
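KB-V1 cells (P-gp-expressing MDR subline of KB-3-1) in phenol-red-free DMEM with 10% FBS were exposed to library compounds over a concentration series for 72 h at 37 degrees C. Viability read by CellTiter-Glo luminescence; concentration-effect curves fitted after normalization.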
MCF10A rerep: A quantitative high throughput screen for small molecules that induce DNA re-replication in MCF 10a normal breast cells; MCF 10A DNA re-replication, Hoechst nuclear intensity, 48 h; Potency, µM (titrated, usually from 46.1 µM), usual class: activators; 350,000 compounds, 2.9% hits; AID 624296, 2012; also: nearly all actives have a fitted effect of over 50% in size
PINK1 expr mod: A Quantitative High throughput Screen to Identify Chemical Modulators of PINK1 Expression; PINK1 immunofluorescence, high-content cytometry, 24 h; Potency, µM (series often up to 76.6 µM), hits mostly activators; 410,000 compounds, 0.2% hits; AID 624263, 2012; active = well fitted activation curve with a large enough effect; inconclusive = small, poorly fitted or top-dose-only effect; cell line not stated here; also: nearly all actives have a fitted effect of over 65% in size
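Decision-based qHTS: stable cells, 24 h exposure to five compound concentrations, CCCP as control. Fixed cells stained for PINK1 plus nuclear, mitochondrial and cell markers, cytometer read.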
12-LOX inh: Primary qHTS assay for inhibitors of human arachidonate 12S-lipoxygenase (ALOX12): Round 2. Potency, µM (series often up to 108 µM), most hits filed as inhibitors. 580,000 compounds, 1.1% hits. purified 12hLO, xylenol orange hydroperoxide absorbance. Polyunsaturated fatty acid lipoxygenase ALOX12 (Homo sapiens), P18054
Target sequence (P18054 whole entry, looked up): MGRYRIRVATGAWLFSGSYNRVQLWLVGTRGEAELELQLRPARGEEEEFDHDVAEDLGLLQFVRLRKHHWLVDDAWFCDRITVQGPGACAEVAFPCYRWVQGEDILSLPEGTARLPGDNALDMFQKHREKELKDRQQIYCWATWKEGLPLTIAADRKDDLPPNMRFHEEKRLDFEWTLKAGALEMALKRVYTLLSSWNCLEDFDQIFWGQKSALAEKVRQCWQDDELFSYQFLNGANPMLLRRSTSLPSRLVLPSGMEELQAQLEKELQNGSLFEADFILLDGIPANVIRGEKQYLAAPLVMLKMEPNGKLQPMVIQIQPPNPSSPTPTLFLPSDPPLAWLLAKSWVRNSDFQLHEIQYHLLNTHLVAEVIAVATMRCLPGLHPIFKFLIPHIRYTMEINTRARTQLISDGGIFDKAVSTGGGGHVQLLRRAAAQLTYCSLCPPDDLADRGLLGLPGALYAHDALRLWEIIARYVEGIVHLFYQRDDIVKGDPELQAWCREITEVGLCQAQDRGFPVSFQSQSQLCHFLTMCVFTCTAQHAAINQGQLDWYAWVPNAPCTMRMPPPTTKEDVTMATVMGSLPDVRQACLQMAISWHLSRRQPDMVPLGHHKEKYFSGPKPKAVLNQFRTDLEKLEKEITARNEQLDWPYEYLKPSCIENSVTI
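Purified human 12hLO at 150 nM in 25 mM Hepes, 0.01% Triton X-100, pH 7.0, preincubated 15 min at room temperature with compound. Reaction started with 40 uM arachidonic acid, 30 min at room temperature. Hydroperoxide measured by Fe-xylenol orange, 573/405 nm absorbance ratio.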
A number is an active result; i = inactive; ? = inconclusive; nt = no result shown; [ ] = remark or other dose. Unless noted, calls follow the shape of the dose curve; as a rule, active = well fitted curve in the direction sought with a large enough effect; inconclusive = small, poorly fitted or top-dose-only effect, or another doubt; inactive = no such curve, though single readings can be large; an effect the other way counts as inactive or inconclusive.

SMILES	KB-3-1 cytotox	SW480 rereplic	KB-V1 cytotox	MCF10A rerep	PINK1 expr mod	12-LOX inh
CCN(CC)CCNC(=O)Cc1nn(Cc2ccccc2)c(=O)c2ccccc12	i	2.31µM	i	i	i	i
COc1cccc(O)c1CN1CCC(C(=O)Nc2ccc(-c3cccc(C)c3)cc2)CC1	18µM	?	?	?	i	?
CCCCN(CC)S(=O)(=O)N1CCC(C(=O)NCc2ccc(F)cc2)CC1	i	i	16.4µM	i	nt	i
CN(C)c1cccc(C(=O)Nc2nc3ccc(S(=O)(=O)N4CCCC4)cc3s2)c1	10µM	nt	21µM	nt	i	i
Cc1ccccc1Nc1nc(N)nc(CSc2nc3ccccc3c(=O)n2C)n1	i	i	16µM	?	i	i
CC(=O)Nc1ccc(C23CC4CC(CC(C4)C2)C3)cc1	i	i	i	i	i	i
CCOCCn1c(-n2nc(C)cc2C)nc2c1c(=O)n(CC)c(=O)n2C	nt	nt	nt	nt	nt	i
O=C(c1cc2cc(Cl)ccc2oc1=O)N1CCc2ccccc2C1	nt	nt	nt	nt	nt	i
CCOC(=O)[C@]12CCC=C1N(Cc1cccc3ccccc13)C(=O)[C@H](CC(=O)NCCC(C)C)C2	?	nt	16µM	nt	i	i
COc1cccc(CNc2cnc3ccccc3c2)c1O	i	i	i	?	i	31.6µM
Cc1onc(-c2c(Cl)cccc2Cl)c1C(=O)N/N=C(\N)COc1ccc(Cl)cc1	4.1µM	i	i	?	i	?
Cc1cccc(NC(=O)c2ccccc2O)c1C	i	i	16µM	i	nt	i
O=C(c1ccc(Cl)cc1)N1CC2(CCCN(Cc3ccc(Cl)cc3)C2)Cc2ccccc21 (stereo unspecified)	nt	nt	nt	nt	nt	3.5µM
Cn1nc(C(F)(F)F)c(C(=O)Nc2ccc(F)cc2F)c1Oc1cccc(Cl)c1	i	i	?	i	i	i
CC(=O)c1cccc(NC(=O)c2ccc(N(Cc3ccccc3)S(C)(=O)=O)cc2)c1	?	i	20.6µM	i	i	i
COCCSc1ccccc1C(=O)Nc1ccc2c(c1)OCO2	i	i	i	?	i	i
CN1CCN(c2oc(-c3ccco3)nc2C#N)CC1	nt	nt	nt	nt	nt	i
COc1ccc(C(=O)NN/C=C/C(=O)c2ccc(Br)cc2)cc1	i	nt	i	nt	i	i
CC(=O)c1sc2nc(-c3ccc(C)cc3)c3c(c2c1N)CCCC3	i	2.91µM	18.4µM	2.31µM	i	i
CCOc1ccc(/C=C/C(=O)c2c(O)c3ccccc3oc2=O)cc1	i	?	12µM	?	i	i
COCCNC(=O)CCn1ccc2cc(S(=O)(=O)N3CCCCCC3)ccc21	nt	nt	nt	nt	nt	i
CCc1ccc(OCC(=O)Nc2cc(S(=O)(=O)CC)ccc2O)cc1	i	i	16.4µM	i	i	i
COc1ccccc1C(=O)N1CCC(C(=O)c2ccc(F)cc2)CC1	i	i	9.2µM	i	i	i
C=CCc1ccccc1OCCOc1ccccc1/C=C(/C#N)C(N)=O	nt	nt	nt	nt	nt	i
COCCCN=C1NN=C(c2cc(C)n(-c3ccccc3)c2C)CS1	i	?	i	?	i	i
SMILES	KB-3-1 cytotox	SW480 rereplic	KB-V1 cytotox	MCF10A rerep	PINK1 expr mod	12-LOX inh
Cc1ccc(NC(=O)c2cccc(C(=O)OC(C)C)n2)c(Br)c1	i	i	i	i	i	i
CCn1c(-c2cc(Br)ccc2O)n[nH]c1=S	i	i	i	i	nt	44.7µM
CC(=O)c1cccc(-c2ccnc3c2CC(C(=O)NCCc2ccccc2)O3)c1 (stereo unspecified)	2.31µM	nt	3.26µM	nt	i	i
O=C(NCCNc1ccc([N+](=O)[O-])cc1C(F)(F)F)c1ccccc1	i	i	16µM	i	i	i
COc1ccc(C(C)=O)c(OS(=O)(=O)c2ccc3c(c2)CCC3)c1	nt	nt	nt	nt	nt	i
CC1CCC(NC(=O)Nc2cccs2)CC1 (stereo unspecified)	i	i	i	i	i	12.6µM
CCCCn1nc(C(=O)Nc2ccc3nc(SC)sc3c2)c2ccccc2c1=O	nt	nt	nt	nt	nt	i
c1ccc(Nc2cc(-c3ccccc3)nc3ncnn23)cc1	i	?	15µM	?	i	i
O=C(O)/C=C/c1cccc(Cl)c1	nt	nt	nt	nt	nt	i
Cc1c(/C=N/NC(=O)CNc2ccccc2)c2ccccn2c1C(=O)c1ccccc1	?	i	3.7µM	?	i	i
CCN1CCN(c2ccc(NC(=O)c3ccc([N+](=O)[O-])o3)cc2Cl)CC1	i	i	?	1.3µM	i	i
COc1ccc(NC(=O)CNC(=O)C23CC4CC(CC(C4)C2)C3)c(OC)c1	i	4.6µM	i	i	i	i
COC(=O)CCSc1cc(NCCCOC(C)=O)c([N+](=O)[O-])c2nonc12	i	nt	i	nt	i	nt
CCCCCCn1c(=O)c(-c2ccccc2)c(O)c2ccccc21	i	i	i	i	i	?
O=S1CCNc2ccccc21 (stereo unspecified)	nt	nt	nt	nt	nt	i
CCCCCCCCn1c(=O)c(C(=O)OC)c(N)c2ccccc21	?	i	?	21µM	i	i
Cc1nn2c(=O)cc(CSc3n[nH]c(-c4ccccc4)n3)nc2s1	nt	nt	nt	nt	nt	i
O=C(COc1cccc(Oc2ccccc2)c1)Nc1ccc(SC(F)F)cc1	i	7.31µM	i	0.731µM	i	i
